Results reported in PubChem BioAssay (Tox21).
Inconclusive results are not listed. Some compounds were tested as several samples or in several runs, with calls that do not always agree. The source made the active and inactive calls. Unless noted, calls come from the whole dose curve; as a rule, active = well fitted curve in the direction sought with a large enough effect in the repeat runs; inconclusive = weak or mixed curves; inactive = no such curve, though single readings can be large; an effect the other way counts as inactive or inconclusive.

Assays:
[1] = qHTS assay to identify small molecule antagonists of the glucocorticoid receptor (GR) signaling pathway - cell viability counter screen (AID 720693); note: nearly all actives have a fitted effect of over 55% in size
[2] = qHTS assay for identifying genotoxic compounds that show differential cytotoxicity against isogenic chicken DT40 cell lines with known DNA damage response pathways - wild type cell line (AID 743012); note: nearly all actives have a fitted effect of over 60% in size; note: potency is the fitted concentration of half-maximal effect
In short: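 Luminescent ATP viability signal (CellTiter-Glo, 30 min RT) recorded after wild type DT40 cells were incubated with compounds for 40 h at 37 C/5% CO2.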

[3] = qHTS assay for identifying genotoxic compounds that show differential cytotoxicity against isogenic chicken DT40 cell lines with known DNA damage response pathways - Rev3 mutant cell line (AID 743014); note: nearly all actives have a fitted effect of over 55% in size
[4] = qHTS assay for identifying genotoxic compounds that show differential cytotoxicity against isogenic chicken DT40 cell lines with known DNA damage response pathways - Rad54/Ku70 mutant cell line (AID 743015); note: nearly all actives have a fitted effect of over 60% in size; note: potency is the fitted concentration of half-maximal effect
[5] = qHTS assay to identify small molecule antagonists of the androgen receptor (AR) signaling pathway - cell viability counter screen (AID 743033; note: nearly all actives have a fitted effect of over 45% in size)
[6] = qHTS assay to identify small molecule antagonists of the androgen receptor (AR) signaling pathway using the MDA cell line - cell viability counter screen (AID 743041; note: nearly all actives have a fitted effect of over 45% in size)
In short: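 qHTS viability read-out; MDA-kb2 AR-luc; R1881-stimulated; 16 h exposure at 37C, 0% CO2; CellTiter-Fluor, 30 min; fluorescence intensity.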

[7] = qHTS assay to identify small molecule antagonists of the thyroid receptor (TR) signaling pathway (AID 743065); note: series mostly up to about 70 µM; nearly all actives have a fitted effect of over 55% in size
In short: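 GH3.TRE-Luc rat pituitary cells carrying two TR response elements driving luciferase were plated for 4 h, given compound plus 1 nM T3 (final), and incubated 23.5 h at 37 C. ONE-Glo luminescence measured reporter inhibition; CellTiter-Fluor fluorescence tracked cytotoxicity.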

[8] = system: thyroid hormone receptor (rat, GH3 cells); assay: qHTS assay to identify small molecule agonists of the thyroid receptor (TR) signaling pathway (AID 743066; calls by dose curve)
[9] = qHTS assay to identify small molecule antagonists of the estrogen receptor alpha (ER-alpha) signaling pathway - cell viability counter screen (AID 743074; calls by dose curve; note: nearly all actives have a fitted effect of over 45% in size)
[10] = qHTS assay to identify small molecule antagonists of the estrogen receptor alpha (ER-alpha) signaling pathway using the BG1 cell line - cell viability counter screen (AID 743081);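 note: compound given together with 17beta-estradiol as the ER stimulus; series mostly up to about 70 µM; nearly all actives have a fitted effect of over 45% in size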
Aromatase (Homo sapiens) = Aromatase (Homo sapiens) (UniProt P11511); assay: qHTS assay to identify aromatase inhibitors (AID 743083); note: series mostly up to about 70 µM; nearly all actives have a fitted effect of over 55% in size
[11] = qHTS assay to identify small molecule antagonists of the thyroid receptor (TR) signaling pathway - cell viability counter screen (AID 743064); note: nearly all actives have a fitted effect of over 50% in size; note: potency is the fitted concentration of half-maximal effect
In short: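 Same-well viability check: GH3.TRE-Luc cells stimulated with 1 nM T3 alongside test compound for 23.5 h, followed by CellTiter-Fluor fluorescence.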

[12] = target: Estrogen receptor (Homo sapiens) (UniProt P03372); assay: qHTS assay to identify small molecule antagonists of the estrogen receptor alpha (ER-alpha) signaling pathway (AID 743069; active = well fitted curve in the direction sought with a large enough effect in the signal ratio in the repeat runs, not every such curve was filed as active; the % refers to the signal ratio)
In short: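 Screening used a UAS-driven beta-lactamase reporter integrated into HEK293 cells expressing ER-alpha, stimulated with 17beta-estradiol alongside test compounds over 18 hr at 37C; signal came from LiveBLAzer B/G FRET fluorescence.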

[13] = target: Estrogen receptor (Homo sapiens) (UniProt P03372); assay: qHTS assay to identify small molecule agonists of the estrogen receptor alpha (ER-alpha) signaling pathway (AID 743075; calls by dose curve)
[14] = target: Estrogen receptor (Homo sapiens) (UniProt P03372); assay: qHTS assay to identify small molecule agonists of the estrogen receptor alpha (ER-alpha) signaling pathway using the BG1 cell line (AID 743079); note: nearly all actives have a fitted effect of over 20% in size
[15] = qHTS assay to identify small molecule antagonists of the estrogen receptor alpha (ER-alpha) signaling pathway using the BG1 cell line (AID 743080; calls by dose curve;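 note: BG1 cells stimulated with 17beta-estradiol alongside compound; series mostly up to about 70 µM; nearly all actives have a fitted effect of over 25% in size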)
In short: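 Luminescence from a 4×ERE-luciferase reporter in BG1-Luc-4E2 cells served as read-out. Cells, pre-cultured 5 days in stripped-serum phenol-red-free medium, were exposed to compound with 17beta-estradiol co-stimulation for 21.5 h at 37 C.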

[16] = target: Androgen receptor (Homo sapiens) (UniProt P10275); assay: qHTS assay to identify small molecule antagonists of the androgen receptor (AR) signaling pathway (AID 743035; active = well fitted inhibition curve with a large enough effect in the signal ratio in the repeat runs, not every such curve was filed as active; the % refers to the signal ratio)
In short: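 Quantitative HTS of the Tox21 10K library used HEK293 AR-UAS-bla cells stimulated with R1881 alongside compound for 16 h at 37C, followed by beta-lactamase FRET detection (LiveBLAzer B/G, 2 h, RT).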

[17] = target: Androgen receptor (Homo sapiens) (UniProt P10275); assay: qHTS assay to identify small molecule agonists of the androgen receptor (AR) signaling pathway (AID 743036; active = well fitted activation curve with a large enough effect in the signal ratio in the repeat runs, with a control signal flat, not every such curve was filed as active; the % refers to the signal ratio)
In short: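 Agonist activity was scored by beta-lactamase reporter fluorescence in stably transfected HEK293 cells exposed to compounds for 16 h at 37C and 5% CO2. Substrate loading took 2 h at room temperature.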

[18] = target: Androgen receptor (Homo sapiens) (UniProt P10275); assay: qHTS assay to identify small molecule agonists of the androgen receptor (AR) signaling pathway using the MDA cell line (AID 743040; note: nearly all actives have a fitted effect of over 20% in size)
In short: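 Agonist activity is measured as luciferase luminescence in human MDA-kb2 cells whose MMTV reporter responds to both AR and GR. Compounds in DMSO incubate 16 h at 37C, 0% CO2, and ONE-Glo is read after 30 min.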

[19] = target: Androgen receptor (Homo sapiens) (UniProt P10275); assay: qHTS assay to identify small molecule antagonists of the androgen receptor (AR) signaling pathway using the MDA cell line (AID 743042; note: nearly all actives have a fitted effect of over 55% in size)
In short: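 MDA-kb2 cells (human breast carcinoma, stably carrying an MMTV-luciferase reporter responsive to AR and GR) were plated at 3,000 cells/well and preincubated 5 hr at 37C, then given compound plus R1881 agonist for 16 h. ONE-Glo luminescence was read.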

Measured: Potency

Chain of Aromatase (Homo sapiens) (P11511 whole entry, looked up): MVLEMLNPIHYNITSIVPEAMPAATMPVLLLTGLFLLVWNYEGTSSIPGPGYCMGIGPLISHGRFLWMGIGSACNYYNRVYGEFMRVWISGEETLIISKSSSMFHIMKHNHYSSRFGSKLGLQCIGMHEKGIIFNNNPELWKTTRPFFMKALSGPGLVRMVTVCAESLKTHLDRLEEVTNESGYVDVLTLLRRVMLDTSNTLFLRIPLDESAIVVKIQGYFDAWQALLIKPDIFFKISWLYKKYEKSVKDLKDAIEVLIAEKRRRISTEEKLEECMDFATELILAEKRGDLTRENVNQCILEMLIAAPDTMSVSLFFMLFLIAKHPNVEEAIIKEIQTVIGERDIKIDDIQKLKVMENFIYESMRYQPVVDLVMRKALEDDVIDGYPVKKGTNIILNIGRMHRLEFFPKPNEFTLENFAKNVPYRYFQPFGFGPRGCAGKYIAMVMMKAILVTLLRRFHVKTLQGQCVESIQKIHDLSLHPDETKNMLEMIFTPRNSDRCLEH
Chain of Estrogen receptor (Homo sapiens) (P03372 whole entry, looked up): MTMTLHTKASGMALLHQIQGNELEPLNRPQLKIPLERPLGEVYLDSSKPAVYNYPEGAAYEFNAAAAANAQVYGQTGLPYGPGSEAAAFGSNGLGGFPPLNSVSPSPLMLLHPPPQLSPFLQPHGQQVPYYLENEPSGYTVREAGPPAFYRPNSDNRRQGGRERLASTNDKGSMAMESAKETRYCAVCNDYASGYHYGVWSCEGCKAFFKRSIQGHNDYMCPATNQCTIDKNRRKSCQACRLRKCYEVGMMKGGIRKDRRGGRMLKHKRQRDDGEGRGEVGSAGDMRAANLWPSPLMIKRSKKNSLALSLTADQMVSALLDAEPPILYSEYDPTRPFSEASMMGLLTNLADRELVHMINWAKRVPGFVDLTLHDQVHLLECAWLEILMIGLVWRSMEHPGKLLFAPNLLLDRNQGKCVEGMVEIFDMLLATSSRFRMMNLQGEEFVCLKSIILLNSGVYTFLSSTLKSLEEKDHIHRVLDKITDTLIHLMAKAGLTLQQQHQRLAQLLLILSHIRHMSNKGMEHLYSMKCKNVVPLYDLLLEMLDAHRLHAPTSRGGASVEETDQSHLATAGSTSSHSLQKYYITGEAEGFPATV
Chain of Androgen receptor (Homo sapiens) (P10275 whole entry, looked up): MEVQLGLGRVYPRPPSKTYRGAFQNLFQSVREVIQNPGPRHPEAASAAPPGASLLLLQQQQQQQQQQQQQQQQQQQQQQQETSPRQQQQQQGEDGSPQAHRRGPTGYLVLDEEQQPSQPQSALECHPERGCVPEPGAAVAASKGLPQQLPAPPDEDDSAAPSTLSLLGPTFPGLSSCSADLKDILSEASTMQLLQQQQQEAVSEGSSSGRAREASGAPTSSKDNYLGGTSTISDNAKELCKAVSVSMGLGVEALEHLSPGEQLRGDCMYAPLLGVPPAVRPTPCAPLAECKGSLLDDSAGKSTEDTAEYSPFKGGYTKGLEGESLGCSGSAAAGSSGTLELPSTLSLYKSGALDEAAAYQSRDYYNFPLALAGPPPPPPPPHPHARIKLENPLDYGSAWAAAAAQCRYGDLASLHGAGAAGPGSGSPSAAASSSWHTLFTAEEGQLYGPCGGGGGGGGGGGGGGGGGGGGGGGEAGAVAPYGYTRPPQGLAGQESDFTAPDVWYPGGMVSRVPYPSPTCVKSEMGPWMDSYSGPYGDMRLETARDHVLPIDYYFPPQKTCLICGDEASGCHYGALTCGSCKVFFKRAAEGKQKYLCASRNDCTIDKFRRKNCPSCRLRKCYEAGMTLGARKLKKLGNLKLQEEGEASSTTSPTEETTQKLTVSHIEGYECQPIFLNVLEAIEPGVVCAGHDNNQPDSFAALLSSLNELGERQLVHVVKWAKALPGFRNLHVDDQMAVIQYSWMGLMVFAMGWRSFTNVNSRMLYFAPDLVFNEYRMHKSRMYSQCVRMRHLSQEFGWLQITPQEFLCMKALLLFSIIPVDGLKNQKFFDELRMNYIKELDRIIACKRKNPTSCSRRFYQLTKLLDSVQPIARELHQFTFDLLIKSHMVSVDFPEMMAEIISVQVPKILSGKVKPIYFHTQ

COc1ccc(Br)c(C)c1
inactive: [1] | [2] | [3] | [4] | [5] | [6] | [7] | [8] | [9] | [10] | Aromatase (Homo sapiens)

C[C@@H](O)[C@H]1C(=O)N2C(C(=O)O)=C(SCCN=CN)C[C@H]12
not listed: [3] | [16] | [17] | [18] | [19]
inactive: all other assays above

COc1ccc(-c2cc(=O)c3c(O)cc(O[C@@H]4O[C@H](CO[C@@H]5O[C@@H](C)[C@H](O)[C@@H](O)[C@H]5O)[C@@H](O)[C@H](O)[C@H]4O)cc3o2)cc1O
not listed: [3] | [16] | [17] | [18] | [19]
inactive: all other assays above

CN1CCN(CC(=O)N2c3ccccc3C(=O)Nc3cccnc32)CC1
not listed: [5] | [7] | [8] | [11] | [16] | [17] | [18] | [19]
inactive: all other assays above

O=C(OCc1ccccc1)C(=O)OCc1ccccc1
not listed: [3]
inactive: all other assays above

CCOC(=O)CC(=O)c1ccccc1
not listed: [3] | [14] | [16] | [17] | [18] | [19]
inactive: all other assays above

CCC(C)(CCC(C)C)C(=O)O (stereo not drawn)
inactive: [1] | [2] | [4] | [5] | [6] | [11] | [7] | [8] | [9] | [10]

Cc1ccc(C=O)cc1C
not listed: [6] | [7] | [8] | [16] | [17] | [18] | [19]
inactive: all other assays above

N[C@@H](COP(=O)(O)O)C(=O)O
inactive: [1] | [2] | [3] | [4] | [5] | [11] | [7] | [8] | [9] | [10] | Aromatase (Homo sapiens)

CC(C)=CCOC(=O)c1ccccc1
inactive: [1] | [2] | [3] | [4] | [5] | [6] | [7] | [8] | [9] | [10]

Nc1cccc(O)c1
not listed: [4] | [9] | [14] | [16] | [17] | [18] | [19]
inactive: all other assays above

CC(=O)Nc1ccc(S(=O)(=O)Nc2ccc([N+](=O)[O-])cc2)cc1
not listed: [5] | [10] | [11] | [16] | [17] | [18] | [19]
inactive: all other assays above

NCCN1CCOCC1
inactive: [1] | [2] | [4] | [5] | [6] | [11] | [7] | [8] | [10] | Aromatase (Homo sapiens)

CCc1ccc(C=O)cc1
inactive: [1] | [2] | [4] | [5] | [6] | [11] | [7] | [8] | [9] | [10] | Aromatase (Homo sapiens)

NCCS
inactive: [1] | [2] | [4] | [5] | [6] | [11] | [7] | [8] | [9] | [10] | Aromatase (Homo sapiens)

CCCCC(CC)COCCO (stereo not drawn)
not listed: [2] | [16] | [17] | [18] | [19]
inactive: all other assays above

O=C(O)c1ccc(Cl)cc1Cl
not listed: [3] | [11] | [14] | [16] | [17] | [18] | [19]
inactive: all other assays above

COc1cc2c(cc1OC)[C@@H]1CC(=O)[C@@H](CC(C)C)CN1CC2
inactive: [1] | [5] | [6] | [7] | [8] | [12] | [13] | [14] | [15] | [10]
active: [2] 23.7 µM | [4] 29.8 µM

O=P(O)(O)OP(=O)(O)O
11.9 µM (active) and inactive: [4]
inactive: [1] | [2] | [5] | [6] | [11] | [9] | [10]

CCO[Si](CCCS)(OCC)OCC
inactive: [1] | [2] | [4] | [5] | [6] | [11] | [7] | [8] | [9] | [10] | Aromatase (Homo sapiens)

CC(=O)N[C@@H](CCC(=O)O)C(=O)O
inactive: [1] | [2] | [4] | [5] | [6] | [11] | [7] | [8] | [9] | [10] | Aromatase (Homo sapiens)

O=Cc1ccc(Cl)c(Cl)c1
inactive: [1] | [2] | [4] | [5] | [6] | [7] | [8] | [9] | [10] | Aromatase (Homo sapiens)

O=C1c2ccccc2C(=O)N1CCl
not listed: [3] | [4]
inactive: all other assays above

CCCCCCCCSCC
not listed: [2] | [16] | [17] | [18] | [19]
inactive: all other assays above

O=C(CCNNC(=O)c1ccncc1)NCc1ccccc1
not listed: [2] | [16] | [17] | [18] | [19]
inactive: all other assays above

CC(C)CC(C)CC(C)CC(C)COC(=O)c1ccccc1C(=O)OCC(C)CC(C)CC(C)CC(C)C (stereo not drawn)
inactive: [1] | [2] | [5] | [6] | [11] | [7] | [8] | [9] | [10] | Aromatase (Homo sapiens)

CCCCCCCCC(=O)Cl
not listed: [2] | [16] | [17] | [18] | [19]
inactive: all other assays above

COc1ccc2c(c1OC)C(=O)O[C@@H]2[C@H]1c2c(cc3c(c2OC)OCO3)CCN1C
inactive: [1] | [2] | [4] | [5] | [6] | [9]
active: [11] 11.9 µM
